# From publication PMC4336329 (PLoS ONE, 2015)
# Hit rate of the full screen: of about 310,000 compounds, about 14,000 (4.5%) showed an effect of 50% or more. The effect is printed as a negative number. The entries come from a sample that favours strong results as a whole.
# Target: human ether-à-go-go-related gene (hERG) potassium channel (human, UniProt Q12809)
# Test: primary screen, population patch clamp on CHO cells stably expressing hERG; higher = less effect of the substance
# 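Note: peak tail current of the secondary pulse compared with the same well before compound.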
# Sequence of human ether-à-go-go-related gene (hERG) potassium channel (Q12809 whole entry, looked up): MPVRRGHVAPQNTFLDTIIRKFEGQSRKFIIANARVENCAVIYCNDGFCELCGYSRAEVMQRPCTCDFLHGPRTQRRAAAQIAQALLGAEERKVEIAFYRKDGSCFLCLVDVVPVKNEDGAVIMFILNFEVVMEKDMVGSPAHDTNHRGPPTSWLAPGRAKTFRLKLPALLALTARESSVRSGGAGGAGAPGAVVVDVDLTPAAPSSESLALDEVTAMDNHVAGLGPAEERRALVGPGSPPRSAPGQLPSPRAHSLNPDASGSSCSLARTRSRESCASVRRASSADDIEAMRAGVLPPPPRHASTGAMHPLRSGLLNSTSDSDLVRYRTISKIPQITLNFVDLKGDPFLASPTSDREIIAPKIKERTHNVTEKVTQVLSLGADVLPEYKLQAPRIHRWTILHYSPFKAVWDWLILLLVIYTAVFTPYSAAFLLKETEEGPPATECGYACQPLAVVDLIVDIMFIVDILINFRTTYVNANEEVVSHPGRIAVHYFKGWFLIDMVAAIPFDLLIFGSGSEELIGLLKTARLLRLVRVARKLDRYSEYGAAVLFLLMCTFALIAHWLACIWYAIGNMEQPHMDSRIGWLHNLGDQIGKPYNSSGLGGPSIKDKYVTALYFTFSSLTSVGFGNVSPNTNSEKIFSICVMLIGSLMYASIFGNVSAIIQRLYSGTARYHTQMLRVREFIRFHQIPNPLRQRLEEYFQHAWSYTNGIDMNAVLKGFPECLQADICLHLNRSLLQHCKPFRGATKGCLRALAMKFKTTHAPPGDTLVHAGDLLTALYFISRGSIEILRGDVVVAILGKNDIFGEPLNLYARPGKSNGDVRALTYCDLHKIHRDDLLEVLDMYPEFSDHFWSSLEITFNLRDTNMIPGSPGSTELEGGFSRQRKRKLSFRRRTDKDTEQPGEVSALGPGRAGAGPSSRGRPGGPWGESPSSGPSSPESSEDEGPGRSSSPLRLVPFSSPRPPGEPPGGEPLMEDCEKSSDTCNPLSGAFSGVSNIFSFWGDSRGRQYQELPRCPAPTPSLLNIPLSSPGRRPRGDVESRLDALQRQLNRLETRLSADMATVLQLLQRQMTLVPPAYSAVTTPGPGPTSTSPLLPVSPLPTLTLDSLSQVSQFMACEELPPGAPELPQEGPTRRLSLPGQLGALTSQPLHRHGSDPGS
row,Compound,"hERG current change (%, negative = inhibition) at 10uM [%]"
1,Cc1cc2c(c(=O)n1CCCn1ccnc1)C(c1ccco1)C(C#N)=C(N)O2 (centres unmarked),-3.23
2,Cc1ccc(C)c2[nH]c(=O)c(CCNC(=O)C(C)(C)C)cc12,8.5
3,Cc1nc(CNC(=O)CC2C(=O)NCCN2Cc2cccc(Oc3ccccc3)c2)cs1 (centres unmarked),10.4
4,O=C(CN1CCN(CCN2C(=O)c3cccc4cccc(c34)C2=O)CC1)c1ccc(F)cc1,-42.4
5,O=C(NCc1cccc(C(F)(F)F)c1)c1ccc(=O)[nH]c1,22.5
6,Cc1cc(Cl)ccc1NC(=O)CN1C(=O)C(=O)N(C2CCCC2)C1=O,-5
7,CCN1C(=O)C(=Cc2c(C)n(CC(=O)NCC3CCCO3)c3ccccc23)C(=O)N(CC)C1=S (centres unmarked),27.5
8,CC(=O)C1=C(O)C(=O)N(c2ccc(O)cc2)C1c1ccc(Cl)cc1 (centres unmarked),17.4
9,COc1ccccc1N1CCN(C2CCN(C(=O)COc3cccc(C)c3)CC2)CC1.O=C(O)C(=O)O,-67.8
10,Nc1nc2n(n1)C(c1ccco1)CC(c1ccc(Cl)c(Cl)c1)N2 (centres unmarked),-31.4
11,COc1ccc(Cl)cc1NC(=O)CN(C)C(=O)CCCNC(=O)c1ccc(Cl)cc1,-55.4
12,CCOC(=O)N1CCC(N(CCN(C)C)C(=S)Nc2ccccc2OC)CC1,-16.2
13,Cc1occc1-c1nnc(SCc2cc(=O)n3cc(Br)ccc3n2)n1C,-47.7
14,O=C(CN1CCN(Cc2ccc(Cl)cc2)CC1)N/N=C/c1cccs1,-67.2
15,CCOC(=O)N1CCN(CCCc2ccccc2)CC1,-6.26
16,O=C(CN1CCN(Cc2ccccc2)CC1)Nc1ccc(Cl)cc1,-68.4
17,CC(=O)N1CCN(c2ccc(C(N)=O)cc2[N+](=O)[O-])CC1,8.73
18,O=C(COC(=O)c1ccc(F)cc1F)Nc1ccc2[nH]c(=O)[nH]c2c1,10.3
19,Cc1ccc(S(=O)(=O)N2CCCC2C(=O)Nc2cc(C)on2)cc1 (centres unmarked),-1.05
20,CCOc1ccc(OCC)c(NC(=O)CN2CCN(c3ccc(C)cc3C)CC2)c1.Cl,-0.937
21,Cc1ccccc1C(=O)NC(=S)Nc1ccc2[nH]c(=O)[nH]c2c1,23.1
22,CC(Sc1nncn1C)C(=O)NCc1ccc2c(c1)OCO2 (centres unmarked),34.9

row,Compound,"hERG current change (%, negative = inhibition) at 10uM [%]"
1,CCOC(=O)C1(CCOc2ccccc2)CCN(Cc2cccs2)CC1,-81.8
2,CCOC(=O)N1CCC(NC(=O)c2cccs2)CC1,6.2
3,CC(C)(C)c1cc(CP(=O)(c2ccccc2)c2ccccc2)cc(C(C)(C)C)c1O,14.7
4,COc1ccccc1CNC(=O)CCc1cn(C)c2ccccc12,-2.68
5,Cc1ccccc1NC(=O)CSc1nnc(CNC(=O)c2ccc3c(c2)OCO3)n1C,1.34
6,COc1cccc(C(=O)CSc2nnnn2C)c1,4.88
7,CCCCCn1nc(C(=O)N2CCc3ccccc32)c2ccccc2c1=O,-3.43
8,Cc1ccc(N2CC(C(=O)N3CCc4ccccc4C3)CC2=O)cc1 (centres unmarked),-44.5
9,COc1ccccc1C(=O)NC1CC2CCC(C1)N2Cc1ccccc1 (centres unmarked),-20.4
10,CC(=O)c1cccc(NC(=O)C2CCN(C(=O)c3ccc([N+](=O)[O-])cc3)CC2)c1,-69.6
11,Cc1nc2cc(NS(=O)(=O)c3ccccc3)ccc2n1C,9.21
12,Cc1ccc2c(c1)NC(=O)C(CC(=O)NCCN(CC(C)C)CC(C)C)O2 (centres unmarked),-24.7
13,Cc1ccccc1NC(=O)/C(C#N)=C\c1cccnc1,-16.3
14,CC(=O)OCn1ncc(N2CCOCC2)c(Br)c1=O,16.5
15,Cc1nn(Cc2ccc(Cl)cc2)c(C)c1NC(=O)c1cc(-c2ccc3c(c2)OCO3)on1,-3.11
16,CCOc1ccc(S(=O)(=O)N2CCN(Cc3ccc4c(c3)OCO4)CC2)cc1Cl,-8.94
17,COc1ccc(C(=O)O)cc1S(=O)(=O)NCc1cccnc1,19.4
18,Cc1ccc(Oc2nn[nH]n2)cc1,0.395
19,Fc1ccccc1Nc1nc2ccccc2n2nnnc12,7.8
20,CN(C)CCCNC(=O)c1ccc(-c2ccccc2)cc1,-36.7
21,Cc1oc(-c2cccs2)nc1CN1CCN(C(C)C)C(CCO)C1 (centres unmarked),4.95
22,COC(=O)C1CCN(Cc2cn(-c3ccccc3)nc2-c2ccc3c(c2)OCO3)CC1,-33.7

row,Compound,"hERG current change (%, negative = inhibition) at 10uM [%]"
1,COc1cc(/C=C/C(=O)O)cc(S(=O)(=O)Nc2ccccc2SC)c1OC,15.5
2,Cc1ccc(NC(=O)CC(=O)Nc2ccc(C)c(C)c2)cc1C,11.7
3,Cc1ccc(NC(=O)C2=C(C(=O)O)CCCC2)cc1F,7.33
4,C=CCn1c(-c2cccnc2Cl)nc2ccccc21,8.48
5,CC(C)Oc1c(Cl)cc(CNC(C)(C)CO)cc1Cl,0.775
6,Cc1ccc2oc(/N=C(\N)NC(=O)C(C)(C)C)nc2c1,4.85
7,Cc1ccc(C(=O)N2CCN(C(=O)c3ccccc3)C2c2ccc(N(C)C)cc2)cc1 (centres unmarked),-50.8
8,CCCCCSc1cc(OC)c(CCN(C)C)cc1OC.O=C(O)/C=C\C(=O)O,-57.9
9,CCC(C)C(NC(N)=O)C(=O)Nc1ccc(C)c(Cl)c1 (centres unmarked),10.9
10,Cc1cc2ncc(-c3cccc(Cl)c3)cn2n1,8.42
11,COC(=O)c1ccc(CSc2ccc3nnc(-c4ccc(OC)cc4)n3n2)o1,-44.2
12,CCOC(=O)C1(CC2CCCCO2)CCN(C(=O)Nc2ccccc2)CC1 (centres unmarked),12
13,COc1ccc(-c2nc3cnccn3c2Nc2ccc3c(c2)OCO3)cc1,-52.7
14,COc1ccc(-c2ccc(NS(=O)(=O)c3cc([N+](=O)[O-])ccc3C)cc2)nn1,-25.5
15,CC1CCc2sc(C(=O)N3CCC(C(N)=O)CC3)cc2C1 (centres unmarked),5.36
16,O=[N+]([O-])c1ccc(Cl)c(/C=N/N2CCN(Cc3ccc(Cl)cc3)CC2)c1,4.9
17,CCC(C)(C)NC(=O)C(c1cccc(OC)c1OC)N(CCC(C)C)C(=O)CCC(=O)Nc1cc(C)on1 (centres unmarked),11.6
18,Cl.Clc1cccc(-c2ccc(CNCc3ccccn3)o2)c1,-16.2
19,CCCC1(c2ccccc2)NC(=O)N(CC(=O)N(C)Cc2c(F)cccc2Cl)C1=O (centres unmarked),-2.69
20,CCCCOC(=O)Cn1c(=O)c2c(nc3n2CCCCN3c2ccc(C)cc2)n(C)c1=O,-52.8
21,Cc1ccsc1-c1nc(CN2CCCC2c2ccc(F)cc2)c(C)o1 (centres unmarked),24.9
22,CC(C)Cn1nc(C(=O)NCc2ccccc2CN2CCCC2)c2ccccc2c1=O,-38.3

row,Compound,"hERG current change (%, negative = inhibition) at 10uM [%]"
1,CCc1nnc(NC(=O)CCN2C(=O)/C(=C/c3cc(OC)c(OC)c(OC)c3)SC2=S)s1,8.4
2,Cc1c(C#N)c2ccccc2n1CC(=O)NCCc1c[nH]c2ccccc12,-2.5
3,COc1ccc(-c2nc(CN3CCCCC3c3nccn3C)c(C)o2)c(C)c1C (centres unmarked),-64.9
4,Cc1ccc(CC(=O)Nc2ccc(S(=O)(=O)Nc3nccc(C)n3)cc2)cc1,1.2
5,COc1ccc(Cn2c(=S)[nH]c3cc(C(=O)NCCCN4CCOCC4)ccc3c2=O)cc1,24.1
6,O=C1CCC(C(=O)N2CCCC2)CN1CCc1cccc(F)c1 (centres unmarked),4.37
7,CN(C)C(=O)[C@@H]1C[C@H]1[C@@H](NC(=O)OCc1ccccc1)c1ccccc1,-64.2
8,Cc1cc(C(=O)NC2CCCc3c2cnn3-c2ccc(C)c(C)c2)no1 (centres unmarked),-42.9
9,c1ccc(C(c2ccccc2)c2noc(CN3CCN(C4CCCC4)CC3)n2)cc1,-70.1
10,Cc1ccc(OCc2cc(C(=O)NC(C)Cc3cnccn3)no2)cc1C (centres unmarked),0.149
11,CCOC(=O)C1CCCN(S(=O)(=O)c2ccc3c(c2)NC(=O)CO3)C1 (centres unmarked),-1.47
12,Cc1ccc(/C=N/Nc2ccc3ccccc3n2)o1,-47.4
13,Cc1nn(C)c(NC(=O)c2ccc(Cl)cc2Cl)c1Br,-11.4
14,Cn1c(C(=O)NCCN2CCOCC2)cc2c(=O)n3ccccc3nc21,10
15,COc1ccc(-c2nc3c4ccccc4ccn3c2CN2CCCCC2)cc1OC.Cl,0.736
16,CC1CCCN(c2c3c(nc4ccccc24)CCCC3)C1 (centres unmarked),-65.2
17,Cc1ccc(CNC(=O)C2CCCN2C(=O)Nc2ccccc2)cc1 (centres unmarked),-8.61
18,CC(=O)Nc1ccc(OCc2cnc(Cl)s2)cc1,11.3
19,COCc1nnc(SCC(=O)NCc2ccccc2)n1-c1ccccc1,-3.33
20,O=C(COc1ccc(Cl)cc1Cl)Nc1ccc(CN2CCCCC2)cc1,-67.9
